Source: PubChem BioAssay (National Center for Advancing Translational Sciences (NCATS))
This is a sample that favours compounds with a hit; in the whole collection about 3.1% have one here.
p53null 39C tox – qHTS Screen for Compounds that Selectively Target Cancer Cells with p53 Mutations: Cytotoxicity of p53 Null Cells at the Nonpermissive Temperature. AID 904, 2007. H1299 p53-null (neo) cells, 39C, ATPlite viability, 24 h. hit rate 0.97% among 55,000. Potency, µM (top dose mostly 46.1 µM), for inactives: top-dose activity, negative = cell killing, most hits filed as cytotoxic;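 further: potency means the concentration at half of the fitted maximal effect; 0% = DMSO only and -100% = full killing by 100 µM tamoxifen; nearly all actives have a fitted effect of over 50% in size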
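Following overnight plating at 37C (600 cells/well), H1299-neo or H1299-p53A138V cells are dosed up to 46 uM. Incubation lasts 24 hr at 39C before ATP detection.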
PMP22 txn prim – Cell-based coincidence reporter assay to measure PMP22 gene transcription in S16 Pmp22-F2sN cells - Primary screen. S16 Pmp22-F2sN Schwann cells, FLuc/NLuc coincidence luminescence, 24 h. Potency, µM (titrated, usually from 57.5 µM), for inactives: at the highest dose activity change, negative = inhibition, usual class: inhibitors. hit rate 2% among 43,000. AID 1508649, 2021; active means clear falling dose curves in both reporters; inconclusive means both reporters move, but less clearly or upward; inactive means either reporter flat; the % is the NLuc reporter signal; further: potency means the concentration at half of the fitted maximal effect; on the % scale 0 is the no-effect control and ±100 the full control effect
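Schwann cells carrying the coincidence reporter were exposed to library compounds for 24 h at 37C, then lysed and read for FLuc and, after quenching, NLuc luminescence on a CCD imager.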
SKOV3 invasion – Primary qHTS assay for Inhibitors of ovarian cancer metastasis using an organotypic tumor microenvironment (TME) model. SKOV3ip1-GFP adhesion/invasion on 3D omental model, fluorescence. Potency, µM (highest dose often 45.8 µM), for the others: at the top dose activity change, negative = inhibition, actives largely listed as inhibitors. hit rate 0.1% among 46,000;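 further: potency means the concentration at half of the fitted maximal effect; plate controls were DMSO wells for no effect and tomatine positive control wells for full effect; nearly all actives have a fitted effect of over 65% in size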
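qHTS, 4-pt dose (0.36-46 umol/L); SKOV3ip1-GFP, 1,200 cells/well, no FBS; primary omental fibroblast/mesothelial co-culture 48 h pre-grown; 2 h RT + 16 h 37 C; PBS wash, 4% PFA; GFP count 488/509 nm.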
S16 viability – Cell viability qHTS assay in S16 Pmp22-F2sN cells. S16 Pmp22-F2sN Schwann cells (luciferase reporters placed in the Pmp22 gene) viability, CellTiter-Glo, 24 h. Potency, µM (highest dose often 57.5 µM), for the others: top-dose activity change, negative = cytotoxicity, hits mostly cytotoxic. hit rate 0.48% among 43,000; further: potency means the concentration at half of the fitted maximal effect; on the % scale 0 is the no-effect control and ±100 the full control effect; nearly all actives have a fitted effect of over 65% in size
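Luminescence from CellTiter-Glo, read by CCD camera after a 15 min room-temperature incubation, served as the viability signal. Reporter Schwann cells (S16 Pmp22-F2sN) had been treated with pin-transferred compounds for 24 h at 37C.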
p53null 32C kill – qHTS Screen for Compounds that Selectively Target Cancer Cells with p53 Mutations: Cytotoxicity of p53 Null Cells at the Permissive Temperature; AID 903, 2007; H1299-neo p53 null cells, ATP luminescence, 24 h, 32C; hit rate 0.62% among 55,000; Potency, µM (series often up to 46.1 µM), inactives show top-dose activity change, negative = cytotoxicity, most hits filed as cytotoxic;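 further: potency means the concentration at half of the fitted maximal effect; 0% = DMSO only and -100% = full killing by 100 µM tamoxifen; nearly all actives have a fitted effect of over 55% in size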
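Cells lacking p53 (H1299-neo) are plated at 600 per well and allowed to settle overnight at 37C. Test compounds (up to 46 uM) are added and held 24 hours at 32C, then ATP is quantified by luminescence.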
pS6 MEF inh – Acumen qHTS Assay for Inhibitors of the mTORC1 Signaling Pathway in MEF (Tsc2-/-, p53-/-) Cells: Sytravon. Tsc2-/- p53-/- MEF, phospho-rpS6 immunofluorescence/PI, 24 h. Potency, µM (titrated, usually from 38.3 µM), inactives show at the top dose activity change, negative = inhibition, hits mostly inhibitors. hit rate 0.78% among 44,000;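 further: potency means the concentration at half of the fitted maximal effect; plate controls were DMSO for no effect and rapamycin for full effect; nearly all actives have a fitted effect of over 50% in size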
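Readout is phospho-S6 Alexa 488 signal normalized to PI per well, reported as % active cells with thresholds set from rapamycin (7.5 nM) and DMSO controls. Cells: Tsc2-/-, p53-/- MEFs, 24 hrs compound at 37 C; PI cell number serves as viability.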
NLuc saturating – Biochemical NLuc saturation counterscreen for small molecule modulators of PMP22 gene expression - Nano-Glo assay. Secreted NLuc enzyme (filtered S16 cell medium), Nano-Glo luminescence. shares compounds with PMP22 txn prim. hit rate 4% among 690. Potency, µM (top dose mostly 57.5 µM), for the others: top-dose activity change, negative = inhibition, actives largely listed as inhibitors; further: potency means the concentration at half of the fitted maximal effect; on the % scale 0 is the no-effect control and ±100 the full control effect
NLuc Km counter – Biochemical coelenterazine-based NLuc counterscreen for small molecule modulators of PMP22 gene expression - Km assay. hit rate 5% among 690. secreted NLuc enzyme, coelenterazine luminescence, Km conditions. shares compounds with PMP22 txn prim. Potency, µM (top dose mostly 57.5 µM), inactives show at the top dose activity change, negative = inhibition, actives largely listed as inhibitors; further: potency means the concentration at half of the fitted maximal effect; on the % scale 0 is the no-effect control and ±100 the full control effect
FLuc ctr PMP22 – Biochemical FLuc counterscreen for small molecule modulators of PMP22 gene expression. purified P. pyralis FLuc, luminescence, 10 min. 690 tested, under 10 active. shares compounds with PMP22 txn prim. Potency, µM (titrated, usually from 57.5 µM), without a hit: at the highest dose activity, negative = inhibition, actives largely listed as inhibitors; further: % of control where 0% means no effect
Target sequence (P08659 whole entry, looked up): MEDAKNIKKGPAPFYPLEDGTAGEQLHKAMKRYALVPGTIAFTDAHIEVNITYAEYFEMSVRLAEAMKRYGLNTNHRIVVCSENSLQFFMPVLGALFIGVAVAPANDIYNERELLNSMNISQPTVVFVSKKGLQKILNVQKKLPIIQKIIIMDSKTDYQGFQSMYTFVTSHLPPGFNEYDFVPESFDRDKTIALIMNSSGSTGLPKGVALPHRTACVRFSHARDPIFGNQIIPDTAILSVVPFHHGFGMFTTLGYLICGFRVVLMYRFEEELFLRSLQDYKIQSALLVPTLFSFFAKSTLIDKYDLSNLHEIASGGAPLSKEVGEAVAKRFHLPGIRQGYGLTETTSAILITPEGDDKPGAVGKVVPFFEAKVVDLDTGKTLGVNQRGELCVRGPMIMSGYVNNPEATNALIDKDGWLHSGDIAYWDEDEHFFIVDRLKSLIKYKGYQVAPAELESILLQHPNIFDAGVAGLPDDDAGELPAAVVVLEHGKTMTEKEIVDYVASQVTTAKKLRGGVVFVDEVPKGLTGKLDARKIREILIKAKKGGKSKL
S16 F2sN tox cnf – Cell viability qHTS assay in S16 Pmp22-F2sN cells - Confirmatory screen. Potency, µM (titrated, usually from 57.5 µM), without a hit: at the highest dose activity change, negative = viability loss, most hits filed as cytotoxic. shares compounds with PMP22 txn prim. S16 Schwann cells viability, CellTiter-Glo ATP luminescence, 24 h. hit rate 7% among 690; further: potency means the concentration at half of the fitted maximal effect; on the % scale 0 is the no-effect control and ±100 the full control effect
PMP22 txn conf – Cell-based coincidence reporter assay to measure PMP22 gene transcription in S16 Pmp22-F2sN cells - Confirmatory screen. S16 Schwann cells Pmp22-F2sN, dual luciferase, 24 h. shares compounds with PMP22 txn prim. hit rate 22% among 690. Potency, µM (highest dose often 57.5 µM), for the others: at the top dose activity change, negative = inhibition, actives largely listed as inhibitors; active means clear falling dose curves in both reporters; inconclusive means both reporters move, but less clearly or upward; inactive means either reporter flat; the % is the FLuc reporter signal; further: potency means the concentration at half of the fitted maximal effect
* = called active by the depositor; i = inactive; ? = inconclusive; nt = no result given. Unless noted, the call rests on the fitted dose curve; in most records, active means well fitted curve in the direction sought with a large enough effect; inconclusive means small, poorly fitted or top-dose-only effect, or another doubt; inactive means no such curve, though single readings can be large; an effect the other way counts as inactive or inconclusive.

SMILES | p53null 39C tox | PMP22 txn prim | SKOV3 invasion | S16 viability | p53null 32C kill | pS6 MEF inh | NLuc saturating | NLuc Km counter | FLuc ctr PMP22 | S16 F2sN tox cnf | PMP22 txn conf
O=C(NCc1ccccc1Cl)C1CCN(S(=O)(=O)c2ccc3c(c2)CCCN3C(=O)C2CCC2)CC1 | -14% | 8.5µM* | -12% | ? | 0% | -3% | -15% | 5% | -3% | -15% | -20%
O=C(Nc1ccc(Cl)cc1)c1cnn2c1NC(c1ccccc1)=CC2c1ccccc1 (stereo unspecified) | ? | 14µM* | -5% | ? | -23% | -9% | ? | ? | 4% | 22% | ?
Cc1ccc(NS(=O)(=O)c2ccc3nc(-c4ccccc4)[nH]c3c2)c(Br)c1 | -21% | -4% | 3% | -4% | -6% | -20% | nt | nt | nt | nt | nt
Oc1ccc(C2=Cc3ccc(O)cc3OC2)cc1 | nt | nt | 4% | nt | nt | nt | nt | nt | nt | nt | nt
CCOC(=O)N1CCN(Cc2nc3cc(NC(=O)c4ccc([N+](=O)[O-])cc4)ccc3n2C(C)C)CC1 | 4% | 14µM* | -6% | -25% | -15% | ? | ? | 19µM* | -7% | ? | ?
CC(C)CCNC(=O)CSc1c2c(nc3ccc(Cl)cc13)CCCC2 | 64% | 14µM* | -3% | ? | 16% | ? | ? | -13% | 4% | -2% | ?
COc1cccc(CNC(=O)c2cc3c(=O)n(C)c4ccccc4c3n2C)c1 | -26% | 13µM* | -13% | 14% | -4% | 2% | -9% | -2% | 5% | -14% | ?
CO[C@H]1C[C@@H]2CC[C@@H](C)[C@@](O)(O2)C(=O)C(=O)N2CCCC[C@@H]2C(=O)O[C@H]([C@H](C)C[C@@H]2CC[C@H](OCCO)[C@H](OC)C2)CC(=O)[C@H](C)C=C(C)[C@@H](O)[C@@H](OC)C(=O)[C@H](C)C[C@H](C)C=CC=CC=C1C | nt | nt | 11% | nt | nt | nt | nt | nt | nt | nt | nt
CCc1ccccc1Nc1nn2c(=O)c3ccc(C(=O)NCc4ccccc4OC)cc3nc2s1 | -13% | -20% | -5% | -4% | 7% | -1% | nt | nt | nt | nt | nt
